Screening results (PubChem BioAssay)
MCF10A rereplic: A quantitative high throughput screen for small molecules that induce DNA re-replication in MCF 10a normal breast cells | MCF 10A DNA re-replication, Hoechst nuclear intensity, 48 h | 2.9% of 350,000 active | AID 624296, 2012 | Potency, µM (doses to about 46.1 µM), without a hit: top-dose activity, positive = re-replication, most hits filed as activators; also: potency is read from the fitted curve at half-maximal effect; % of control where 0% means no effect; nearly all actives have a fitted effect of over 50% in size
KB-V1 cytotox: qHTS assay for MDR1-selective chemotherapeutics: Primary screen using the drug-selected MDR subline cells KB-V1. KB-V1 MDR cells viability, CellTiter-Glo, 72 h. Potency, µM (top dose mostly 46.1 µM), usual class: cytotoxic. 3.4% of 400,000 active. AID 1347076, 2019; also: potency is read from the fitted curve at half-maximal effect; % is scaled to controls: 0 for no effect and ±100 for the full control effect; nearly all actives have a fitted effect of over 60% in size
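Luminescent ATP read-out (CellTiter-Glo, 10 min) measures survival of drug-selected KB-V1 MDR cells after 72 h, 37 degrees C compound exposure. Medium: phenol-red-free DMEM, 10% FBS. Values from fitted concentration-response curves.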
Giardia kill: Small Molecules that selectively kill Giardia lamblia: qHTS; Giardia lamblia trophozoite viability; AID 540267, 2011; activity change, % at 7.66 µM, hits read low; 0.15% of 340,000 active; in the data active = activity change below about -80%; inconclusive = between about -30% and that limit;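 also: parasites exposed to compound for two days anaerobically before the ATP read; % is scaled to controls: 0 for no effect and ±100 for the full control effect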
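Media and compound were dispensed first, then trophozoites at 100 cells/well; plates sat 48 hrs at 37 deg C without oxygen before ATP luminescence reagent was added and read after 15-30 min at room temperature.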
KB-3-1 cytotox: qHTS assay for MDR1-selective chemotherapeutics: Primary screen using the parental adenocarcinoma cell KB-3-1; 1.4% of 400,000 active; AID 1347075, 2019; KB-3-1 viability, CellTiter-Glo ATP luminescence, 72 h; Potency, µM (highest dose often 46.1 µM), usual class: cytotoxic; also: potency is read from the fitted curve at half-maximal effect; % is scaled to controls: 0 for no effect and ±100 for the full control effect; nearly all actives have a fitted effect of over 60% in size
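72 h, 37 °C compound treatment of KB-3-1 parental cells; CellTiter-Glo added, 10 min, luminescence read. Data corrected against DMSO-only plates and normalized before curve fitting.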
S-ASM inh: Inhibitors of Secretory Acid Sphingomyelinase (S-ASM): qHTS. 0.006% of 340,000 active. Sphingomyelin phosphodiesterase (Homo sapiens), P17405. Potency, µM (doses to about 57.5 µM), for the others: at the top dose activity change, negative = inhibition, hits mostly inhibitors. placental ASM, HMU-PC fluorogenic substrate, 60 min; also: potency is read from the fitted curve at half-maximal effect
Target sequence (P17405 47-631 limits assumed): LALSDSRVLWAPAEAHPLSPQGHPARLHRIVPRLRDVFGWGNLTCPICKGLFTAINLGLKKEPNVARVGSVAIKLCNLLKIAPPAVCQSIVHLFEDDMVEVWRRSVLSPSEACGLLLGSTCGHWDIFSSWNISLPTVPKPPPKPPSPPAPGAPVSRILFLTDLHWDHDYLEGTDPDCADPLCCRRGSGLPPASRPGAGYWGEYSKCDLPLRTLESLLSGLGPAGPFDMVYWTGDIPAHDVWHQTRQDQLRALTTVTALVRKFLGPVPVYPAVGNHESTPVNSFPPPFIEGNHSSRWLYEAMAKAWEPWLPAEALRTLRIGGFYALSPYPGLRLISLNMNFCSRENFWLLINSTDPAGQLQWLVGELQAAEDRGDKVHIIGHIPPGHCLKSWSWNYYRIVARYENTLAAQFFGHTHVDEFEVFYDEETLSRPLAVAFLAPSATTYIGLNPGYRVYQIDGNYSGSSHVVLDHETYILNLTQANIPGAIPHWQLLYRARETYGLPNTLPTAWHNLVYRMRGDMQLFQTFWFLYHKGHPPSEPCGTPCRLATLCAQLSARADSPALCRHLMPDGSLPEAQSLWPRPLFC
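Steps: dispense placental human ASM, pin compound, wait 10 min at room temperature, add HMU-PC0 substrate at 9 uM final, incubate 60 min at 37 °C, add stop solution raising pH to 10, read fluorescence.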
SW480 rerep: A quantitative high throughput screen for small molecules that induce DNA re-replication in SW480 colon adenocarcinoma cells; SW480 DNA re-replication, Hoechst DNA content imaging, 48 h; Potency, µM (highest dose often 46.1 µM), for inactives: at the highest dose re-replication activation, usual class: activators; 1.8% of 340,000 active; AID 624297, 2012; also: potency is read from the fitted curve at half-maximal effect; % of control where 0% means no effect; nearly all actives have a fitted effect of over 55% in size
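Per well, 250 cells were exposed to pinned compound for 48 hr. Nuclear DNA was visualised with Hoechst (40 min, 37 C) and total object intensity recorded by fluorescence scanning.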
* = called active by the depositor; i = inactive; u = inconclusive; x = no result given; ! = a repeat was not active; [ ] = remark or other dose. Compounds with a hit are over-represented: about 6.9% of the library has one in this group of screens. Unless noted, calls follow the shape of the dose curve; as a rule, active = well fitted curve in the direction sought with a large enough effect; inconclusive = small, poorly fitted or top-dose-only effect, or another doubt; inactive = no such curve, though single readings can be large; an effect the other way counts as inactive or inconclusive.

SMILES | MCF10A rereplic | KB-V1 cytotox | Giardia kill | KB-3-1 cytotox | S-ASM inh | SW480 rerep
Nc1c(C(=O)OCc2ccccc2)c2nc3ccccc3nc2n1Cc1cccs1 | 6.5µM* | 5.2µM* | 8 | i | i | 15µM*
COc1ccc2[nH]c(C)c(CCNCc3cc(OC)c(OC)c(OC)c3)c2c1 | 12% | u | -16 | i | 4% | -11%
Cc1cc(O)cc2c1O[C@@](C)(CCC[C@@H](C)CCC[C@@H](C)CCCC(C)C)CC2 | 0% | i | -26 | i | -11% | u
CC(C)OC(=O)c1cc(C(=O)c2cc(Cl)ccc2O)coc1=N | 1% | i | 2 | i | 141% | 0%
Cc1cc2c(C(C)C)c(O)c(O)c(C=O)c2c(O)c1-c1c(C)cc2c(C(C)C)c(O)c(O)c(C=O)c2c1O | u | u | x | 1.5µM* | x | 13µM*!
COc1ccc(/C=C/c2nc3ccccc3c(=O)n2-c2ccc(C)cc2)cc1O | x | i | x | i | x | x
ClC1=C(Cl)C2(Cl)C(CBr)CC1(Cl)C2(Cl)Cl (stereo not given) | 19µM* | x | x | x | x | -6%
N#Cc1ccc(/C=C/C(=O)O)cc1 | 14% | i | 13 | i | 6% | -7%
O=C(/C=C/c1ccccc1)C1C(=O)c2ccccc2C1=O | u | 3.7µM* | u | u | 1% | -6%
COc1ccc2c(c1)/C(=C/c1cnc[nH]1)C(=O)N2 | u | 10µM* | -23 | u | -13% | u
Cc1cc(=O)n(-c2ccccc2)n1C | u | i | 7 | u | 5% | 13%
Clc1ccc(CCC(Cn2ccnc2)Sc2c(Cl)cccc2Cl)cc1 (stereo not given) | u | 21µM* | 4 | u | -4% | -56%
Cc1ccc(NP(=O)(Oc2ccccc2F)Oc2ccccc2F)cc1 | 18µM* | u | -1 | i | -7% | u
O=c1ccc2cc(O[C@@H]3O[C@@H](CO)[C@H](O)[C@@H](O)[C@@H]3O)c(O)cc2o1 | 18µM* | i | -1 | i | i | u
C[C@@H](N)[C@@H](O)c1ccc(O)c(O)c1 | -1% | x | x | x | x | 10%
CCC1(CC)C(=O)NC(=O)N(C)C1=O | 5% | x | x | x | x | -1%
Cn1sc(Cl)cc1=O | 11% | x | x | x | x | -7%
CCCNC(=O)N1[C@H]2CC[C@@H]1C(C(=O)OC)=C(c1ccc(-c3ccccc3)c(F)c1)C2 | 5% | u | 8 | u | -11% | -16%
CC1(C)C(C=C(Cl)Cl)C1C(=O)OCc1cccc(Oc2ccccc2)c1 (stereo not given) | 0.0052µM*! | i | u | i | 0% | -48%
O=c1c(C=NCc2cccs2)c(O)n(C2CCCCC2)c(=O)n1C1CCCCC1 | 8% | i | -1 | i | -2% | -6%
CCCCCn1c(=O)c(C(=O)Nc2ccccn2)c(O)c2ccccc21 | -4% | 6.5µM* | 17 | i | -3% | 3%
CCC(C)C1NC(=O)C2CCCN2C(=O)C(CC(C)C)OC(=O)CCNC(=O)C(C)N(C)C(=O)C(C(C)C)N(C)C1=O (stereo not given) | u | i | -3 | 4.6µM* | 7% | 12µM*
O=C1c2ccccc2-c2cccc3cccc1c23 | 8% | i | 2 | i | 40% | -8%
COC1=C(C)C(=O)c2c(c(COC(N)=O)c3n2C[C@@H]2[C@@H]3N2C)C1=O (stereo not given in full) | x | u | x | i | x | x
CN(C)c1ccc(-[n+]2c(-c3ccccc3)cc(-c3ccccc3)cc2-c2ccccc2)cc1 | u | 21µM* | 0 | 0.65µM* | -17% | u
SMILES | MCF10A rereplic | KB-V1 cytotox | Giardia kill | KB-3-1 cytotox | S-ASM inh | SW480 rerep
CC/C=C/CC(=O)N[C@@H](c1ccccc1)[C@@H](O)C(=O)O[C@H]1C[C@@]2(O)[C@@H](OC(=O)c3ccccc3)C3[C@](C)(C(=O)[C@H](OC(C)=O)C(=C1C)C2(C)C)[C@@H](O)C[C@H]1OC[C@@]31OC(C)=O (stereo not given in full) | u | u | 1 | 0.58µM* | -11% | u
O=C1CC2OCC=C3CN4CC[C@]56c7ccccc7N1C5C2[C@H]3C[C@H]46 (stereo not given in full) | x | x | x | x | x | -3%
Cc1ccc(NC(=O)c2ccc(C)c(S(=O)(=O)N3CCCCC3)c2)nc1 | 14% | i | -29 | i | -2% | 0%
COC(=O)C1=C(c2cc3ccccc3s2)C[C@@H]2CC[C@H]1N2C(=O)NCc1ccc(C(F)(F)F)cc1 | u | 18µM* | 0 | u | -1% | -7%
CCC(=O)O[C@H]1CC[C@H]2[C@@H]3CCC4=CC(=O)CC[C@]4(C)[C@H]3CC[C@]12C | u | u | -9 | i | -7% | -81%
CCCCCCn1c(=O)c(C(=O)Nc2cnccn2)c(O)c2ccccc21 | u | 1.3µM* | -1 | 2.1µM* | -1% | -5%
COC(=O)C1=C(c2ccc(-c3ccccc3)c(F)c2)C[C@@H]2CC[C@H]1N2C(=O)NCCO | 15% | u | 20 | u | 0% | 0%
CCOc1ccccc1N=C1SCCCN1C | 13% | i | -5 | i | 11% | -3%
COc1ccc(NC(=O)Cn2c3ccccc3c3nc4n(c(=O)c32)CCS4)cc1 | 21µM* | i | -2 | i | 3% | -1%
CC(=O)O[C@H]1CCC2C3CCC4=CC(=O)CCC4=C3C=C[C@@]21C (stereo not given in full) | 16% | 8.2µM* | -3 | u | 45% | -8%
CCN(CC)P(=S)(c1c(C)nc2ccccn12)c1c(C)nc2ccccn12 | 65% | i | 0 | u | 8% | 10µM*
CCOC(=O)c1ccccc1C(=O)OCC | 12% | i | -14 | i | 5% | -54%
C[C@H]1C[C@@H](C)C(=O)[C@@H]([C@H](O)CC2CC(=O)NC(=O)C2)C1 | 4.6µM* | u | u | 3.3µM* | 0% | u
C#C[C@]1(O)CC[C@H]2[C@@H]3CCC4=CC(=O)CC[C@]4(C)[C@H]3CC[C@@]21C | 6% | i | 16 | i | -2% | -6%
CC(C)CC(CN)CC(=O)O (stereo not given) | 5% | x | x | x | x | 3%
CC12CCC(=O)C=C1CCC1C2CCC2(C)C(O)CCC12 (stereo not given) | 11% | 4.1µM* | 5 | u | -4% | 1%
c1ccc(/N=C2\N=C(Nc3ccccn3)c3ccccc32)nc1 | 23% | 2.9µM* | -8 | i | 0% | u
